HPGD inh = qHTS Assay for Inhibitors of HPGD (15-Hydroxyprostaglandin Dehydrogenase). 15-hydroxyprostaglandin dehydrogenase [NAD(+)] (Homo sapiens), P15428. purified HPGD, NADH fluorescence kinetic, PGE2 substrate. Potency, µM, for the others: at the top dose activity change, negative = inhibition, usual class: inhibitors. 4.3% of 150,000 active. AID 894, 2007; note: potency is the fitted concentration of half-maximal effect
Target sequence (P15428 whole entry, looked up): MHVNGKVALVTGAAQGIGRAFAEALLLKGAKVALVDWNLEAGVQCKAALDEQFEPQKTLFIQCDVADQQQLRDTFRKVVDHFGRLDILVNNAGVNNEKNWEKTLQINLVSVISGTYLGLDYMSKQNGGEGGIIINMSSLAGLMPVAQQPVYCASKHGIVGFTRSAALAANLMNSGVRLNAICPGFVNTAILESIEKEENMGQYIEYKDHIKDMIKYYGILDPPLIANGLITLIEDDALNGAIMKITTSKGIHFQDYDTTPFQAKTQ
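NADH formation kinetics: reaction with 30 uM PGE2 and 1 mM NAD+ (final), 20 nM enzyme, Tris-HCl pH 8 with Tween 20, after 15 min compound preincubation at room temperature. Fluorescence change, last versus first of five reads.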
Luc counter = Counterscreen for Luciferase (Kinase-Glo TM) Inhibition | Luciferin 4-monooxygenase (Photuris pensylvanica), Q27757 | Kinase-Glo luciferase, ATP luminescence, 8 min | Potency, µM (highest dose often 38.3 µM), inactives show at the highest dose activity change, negative = inhibition, usual class: inhibitors | 0.28% of 200,000 active | AID 1379, 2008; active = well fitted inhibition curve with a large enough effect; inconclusive = small, poorly fitted or top-dose-only effect; note: potency is the fitted concentration of half-maximal effect; nearly all actives have a fitted effect of over 60% in size
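Compound is pinned into ATP-containing buffer (10 uM ATP, imidazole pH 7.2, 7 mM MgCl2). Kinase-Glo luciferase reagent is then added. Light output is recorded following an 8-min room-temperature incubation.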
PNC assembly inh = High Content Assay for Compounds that inhibit the Assembly of the Perinucleolar Compartment. PC3M PTB-GFP, PNC prevalence imaging, 16 h; hits give low values. activity change (PNC), negative = inhibition, % at 10 µM. 3.1% of 140,000 active;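 active = readout at or below -70, meaning at least 70% loss of cells showing the perinucleolar compartment, a nuclear body marking cancer cells; inconclusive = readout between -30 and a set limit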;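 note: plate controls were DMSO wells for no effect and camptothecin positive control wells for full effect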
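Read-out is percentage of cells bearing a perinucleolar compartment, from automated 20x imaging of fixed, Hoechst-stained PC3M PTB-GFP cells. Cells were seeded 4 h, then exposed 16 h to compound (23 nl of library stock) in duplicate plates.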
ALDH1A1 inh = qHTS Assay for Inhibitors of Aldehyde Dehydrogenase 1 (ALDH1A1). Aldehyde dehydrogenase 1A1 (Homo sapiens), P00352. Purified ALDH1A1, NADH fluorescence, propionaldehyde substrate. Potency, µM (highest dose often 75.3 µM), inactives show top-dose activity, negative = inhibition, most hits filed as inhibitors. 7.3% of 220,000 active. AID 1030, 2008;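 note: potency is the fitted concentration of half-maximal effect; plate controls were no enzyme wells and a reference inhibitor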
LMNA splice mod = qHTS Assay for Modulators of Lamin A Splicing | Potency, µM (doses to about 46.1 µM), inactives show at the top dose ratio change, negative = inhibition, most hits filed as inhibitors | HeLa LMNA splicing GFP/RFP minigene ratio, 48 h | 0.01% of 200,000 active; active = well fitted inhibition curve with a large enough effect in the signal ratio, with a control signal flat, not every such curve was filed as active; inconclusive = small, poorly fitted or top-dose-only effect, or effect the other way, or a change in a side signal; the % refers to the signal ratio; note: potency is the fitted concentration of half-maximal effect
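S3 HeLa cells stably expressing lamin A-EGFP splicing minigene plus DsRed2, 600 cells/well, 48 h compound exposure at 37C. Laser-scanning cytometry; analysed as GFP (500-530 nm)/RFP (575-640 nm) total intensity ratio; 0.5% DMSO vehicle.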
Starred values were filed as active, the others as inactive; [ ] = another dose, or the depositor's remark. Shown are actives, neighbours in structure and some others; about 10% of the full set was active somewhere. Unless noted, calls come from the whole dose curve; as a rule, active = well fitted inhibition curve with a large enough effect (not every such curve was filed as active); inconclusive = small, poorly fitted or top-dose-only effect, or another doubt; inactive = no such curve, though single readings can be large or run the other way. Unless noted, % is set by controls: 0 for no effect and ±100 for the full control effect.

`O=C(c1cccs1)c1no[n+]([O-])c1C(=O)c1cccs1` gave HPGD inh 13µM*, Luc counter -3%, PNC assembly inh 12, ALDH1A1 inh 0.28µM* and LMNA splice mod inconclusive.
COC(=O)C1=C(C(=O)OC)[C@@H]2N(C)c3ccccc3[C@@]23C[C@@H](C(=O)OC)N(S(=O)(=O)c2ccc(C#N)cc2)C3=N1 was read as HPGD inh 1%, Luc counter -7%[7.66 µM], ALDH1A1 inh 2%[13.5 µM] and LMNA splice mod -2%[9.22 µM].
Screening CN(C)c1ccc(NC2=C(Cl)C(=O)c3ccccc3C2=O)cc1 returned HPGD inh 14µM*, Luc counter -14%, PNC assembly inh 26, ALDH1A1 inh inconclusive and LMNA splice mod inconclusive.
Cc1c(C(=O)Nc2ccccc2Br)oc2ccc(S(=O)(=O)N3CCCCCC3)cc12 was read as LMNA splice mod -9%[46 µM].
Screening Cc1cc(=O)n(Cc2c(F)cccc2Cl)c2c1c(C)nn2-c1cccc(F)c1 returned LMNA splice mod -6%[46 µM].
Screening CN(c1ccccc1)S(=O)(=O)c1ccc(C(=O)NCC2CCCO2)cc1 (stereo not given) returned HPGD inh -26%, Luc counter -3%, PNC assembly inh -7, ALDH1A1 inh 2% and LMNA splice mod -14%.
For CC(=O)Nc1ccc(S(=O)(=O)NCc2ccc(C)cc2)cc1 the results were HPGD inh -15%, Luc counter -5%, PNC assembly inh -110*, ALDH1A1 inh -8% and LMNA splice mod inconclusive.
Screening CCCc1cc(=O)[nH]c(SCc2ccccc2)n1 returned HPGD inh 16µM*, Luc counter 2%, PNC assembly inh -19, ALDH1A1 inh inconclusive and LMNA splice mod 3%.
`CC1CCC2C(=O)OC(COc3ccc(C(C)(C)C)cc3)CN2C1c1ccc(Br)cc1` (stereo not given) gave ALDH1A1 inh 22%[13.5 µM].
`C[C@@H]1CCC2[C@](C)(CO)[C@@H](O)CC[C@]2(C)[C@]12CCC(CO)(CCO)O2` (stereo not given in full) gave HPGD inh -6%, Luc counter 0% and ALDH1A1 inh 8%.
COc1ccccc1CN1CCCC2(CCN(C(=O)c3ccco3)CC2)C1 was read as HPGD inh -3%, Luc counter -1% and ALDH1A1 inh inconclusive.
CC(C)(C)OC(=O)NCCCCC1=CC2=CC(=O)C(C)(OC(=O)CCc3ccccc3)C(=O)C2=CO1 (stereo not given) was read as HPGD inh -11%, Luc counter 0% and ALDH1A1 inh 11%.
Screening COc1ccc(NC(=O)c2c(N)no[n+]2[O-])cc1 returned Luc counter -4% and ALDH1A1 inh -5%.
`O=C(c1ccccc1)c1cc(-c2ccccc2)on1` gave HPGD inh inconclusive, Luc counter 11µM*, PNC assembly inh 23, ALDH1A1 inh inconclusive and LMNA splice mod -8%.
CCOC(=O)c1c(C)oc2nc(C)nc(N3CCN(c4ccc(C(C)=O)cc4)CC3)c12 was read as LMNA splice mod 11%[46 µM].
`N#Cc1c(/N=C/N2CCOCC2)sc2c1CCCCC2` gave HPGD inh -19%, Luc counter 5%, PNC assembly inh inconclusive, ALDH1A1 inh 14µM* and LMNA splice mod 2%.
`CCc1nc(SCc2ccc(F)cc2)[nH]c(=O)c1C#N` gave HPGD inh 4.5µM*, Luc counter -2%, PNC assembly inh inconclusive, ALDH1A1 inh 32µM* and LMNA splice mod inconclusive.
CC(C)N1CC=C2C(C#N)=C(N)C(C#N)(C#N)[C@H](c3ccoc3)[C@H]2C1 was read as HPGD inh inconclusive, Luc counter -4%, PNC assembly inh 115, ALDH1A1 inh inconclusive and LMNA splice mod -6%.
O=C(c1cnccn1)N1CCC2(CCCN(Cc3nccs3)C2)CC1 was read as HPGD inh -1%, Luc counter -4% and ALDH1A1 inh 16%.
`C[C@]12CCC(=O)C=C1CCC1C2C(O)C[C@]2(C)C1CC[C@]2(O)C(=O)COC(=O)CCC(=O)O` (stereo not given in full) gave HPGD inh -11%, Luc counter -3% and ALDH1A1 inh -8%.
Screening COc1ccccc1N1CCN(C(=O)c2oc3ccc(F)cc3c2C)CC1 returned HPGD inh 0%, Luc counter 1%, PNC assembly inh 220, ALDH1A1 inh -2% and LMNA splice mod inconclusive.
`Cc1ccnc(N2C(=O)c3ccccc3C2O)c1` (stereo not given) gave HPGD inh -4%, Luc counter 11µM*, PNC assembly inh -24, ALDH1A1 inh 3% and LMNA splice mod -11%.
For CCOC(=O)N1CCC(NC(=O)c2ccc3c(Cl)c4c(nc3c2)CCCC4)CC1 the results were HPGD inh -13%, Luc counter -5%, PNC assembly inh 54, ALDH1A1 inh inconclusive and LMNA splice mod inconclusive.
Screening CCOCC(=O)Nc1nc2ccc(C)cc2s1 returned HPGD inh -9%, Luc counter -8%, PNC assembly inh -100*, ALDH1A1 inh 13µM* and LMNA splice mod -12%.
Screening COC(=O)C1=C(C(=O)c2ccccc2)C(c2ccccc2)n2nnnc2N1 (stereo not given) returned Luc counter -2%, ALDH1A1 inh 28µM* and LMNA splice mod -3%[46 µM].
For O=C(/C=C/c1ccccc1Cl)c1cccnc1 the results were HPGD inh 28µM*, Luc counter 12%, PNC assembly inh 5, ALDH1A1 inh 14µM* and LMNA splice mod inconclusive.
For O=C(COc1ccc(S(=O)(=O)N2CCCC2)cc1Cl)N1CCN(c2ccccc2)CC1 the results were HPGD inh -13%, Luc counter 2%, PNC assembly inh inconclusive, ALDH1A1 inh 18µM* and LMNA splice mod inconclusive.
`COCCn1c(N)c(C(=O)NS(=O)(=O)c2ccc(C)cc2)c(=O)[nH]c1=O` gave Luc counter -1% and ALDH1A1 inh 16µM*.
Screening O=C(Nc1c2c(nn1-c1ccc(Cl)cc1)CS(=O)(=O)C2)c1cccc(F)c1 returned LMNA splice mod -8%[46 µM].
Screening COc1ccc(CNC(=O)CCCc2cn(C)c3ccccc23)c(OC)c1 returned LMNA splice mod -16%[46 µM].
`Nc1nc(SCc2ccccc2Cl)[nH]c(=O)c1-c1ccccc1` gave HPGD inh -14%, Luc counter 1%, PNC assembly inh inconclusive, ALDH1A1 inh -5% and LMNA splice mod inconclusive.
For COc1ccc2c(c1O)C(=O)c1ccccc1C2=O the results were ALDH1A1 inh 9%.
For CC(C)n1cc(/C=C2/NC(=O)N(c3cccc(Cl)c3)C2=O)c2ccccc21 the results were HPGD inh -20%, Luc counter 1%, PNC assembly inh -100*, ALDH1A1 inh inconclusive and LMNA splice mod inconclusive.
Screening S=C(NCc1ccccc1)NNc1nc2ccccc2[nH]1 returned Luc counter 0%, ALDH1A1 inh 1.3µM* and LMNA splice mod -23%[46 µM].
